These results are taken from PubChem BioAssay AID743255 (National Center for Advancing Translational Sciences (NCATS), 2014).

Among all 390,000 compounds or so, about 910 (0.23%) were called active. Roughly 5% stayed inconclusive and do not appear here. Calls follow the shape of the dose curve; as a rule, active = well fitted inhibition curve with a large enough effect; inconclusive = small, poorly fitted or top-dose-only effect; inactive = no such curve, though single readings can be large or run the other way. Many of the other results were omitted from the sample, so actives are more common in it than they were.
% is scaled to controls: 0 for no effect and ±100 for the full control effect; potency is read from the fitted curve at half-maximal effect.

Sequence of Ubiquitin carboxyl-terminal hydrolase 1 (Homo sapiens) (O94782 whole entry, looked up): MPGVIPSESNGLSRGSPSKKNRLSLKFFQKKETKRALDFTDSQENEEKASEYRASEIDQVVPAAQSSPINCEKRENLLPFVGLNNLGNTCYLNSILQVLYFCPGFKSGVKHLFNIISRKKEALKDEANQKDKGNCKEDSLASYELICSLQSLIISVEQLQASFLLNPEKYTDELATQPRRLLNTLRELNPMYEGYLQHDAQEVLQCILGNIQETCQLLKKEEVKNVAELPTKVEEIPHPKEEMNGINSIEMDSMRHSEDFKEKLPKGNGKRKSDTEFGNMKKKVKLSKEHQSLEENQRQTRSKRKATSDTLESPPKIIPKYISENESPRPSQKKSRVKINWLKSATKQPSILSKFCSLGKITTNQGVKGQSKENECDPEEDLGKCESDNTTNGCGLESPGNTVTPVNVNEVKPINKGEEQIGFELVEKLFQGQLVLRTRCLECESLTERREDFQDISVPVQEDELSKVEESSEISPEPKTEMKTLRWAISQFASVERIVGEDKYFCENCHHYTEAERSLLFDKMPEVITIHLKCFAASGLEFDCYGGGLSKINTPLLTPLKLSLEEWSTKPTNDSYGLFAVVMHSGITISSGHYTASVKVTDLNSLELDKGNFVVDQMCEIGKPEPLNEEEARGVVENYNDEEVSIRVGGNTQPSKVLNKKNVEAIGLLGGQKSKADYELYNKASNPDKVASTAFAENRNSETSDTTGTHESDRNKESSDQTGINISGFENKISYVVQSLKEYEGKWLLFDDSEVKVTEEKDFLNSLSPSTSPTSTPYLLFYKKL

The assay concerns the target Ubiquitin carboxyl-terminal hydrolase 1 (Homo sapiens) (UniProt O94782). Kind of assay: Inhibitors of USP1/UAF1: Primary Screen. Also: nearly all actives have a fitted effect of over 60% in size. The following applies: recombinant USP1/UAF1, Ub-Rhodamine cleavage fluorescence; series mostly up to 57.1 µM; activity change, negative = inhibition: at the top concentration. An excerpt:
Deubiquitinating enzymes (DUBs) are a class of enzymes that can cleave isopeptide bond formed between the C-terminal carboxylate of ubiquitin and a lysine side-chain amino group on the target protein. Among them, ubiquitin specific proteases (USPs) constitute the largest DUB family. Human USPs are emerging as promising targets for pharmacological intervention because of their connection to a number of human diseases, including prostate, colon and breast cancer (1, 2), pediatric acute lymphoblastic leukemia (3), and familial cylindromatosis (4). The advantage of inhibiting USPs lies in the potential specificity of therapeutic intervention that can lead to better efficacy and reduce nonspecific side effects. In a collaboration between the University of Delaware and the NIH Chemical Genomics Center, a high-throughput screen assay was developed to screen for USP1/UAF1 inhibitors. This miniaturized assay has a fluorescent read-out and is used to screen the NIH Molecular Libraries Small Molecule Repository (MLSMR) in order to identify a small molecule that inhibits USP1. NIH Chemical Genomics Center [NCGC] NIH Molecular Libraries Probe Centers Network [MLPCN] MLPCN Grant: DA030552 Assay Submitter (PI): Zhihao Zhuang, University of Delaware 1. Priolo, C., et al. (2006) The isopeptidase USP2a protects human prostate cancer from apoptosis. Cancer Res 66, 8625-8632 2. Popov, N., et al. (2007) The ubiquitin-specific protease USP28 is required for MYC stability. Nat Cell Biol 9, 765-774 3. De Pitta, C., et al. (2005) A leukemia-enriched cDNA microarray platform identifies new transcripts with relevance to the biology of pediatric acute lymphoblastic leukemia. Haematologica 90, 890-898 4. Kovalenko, A., et al. (2003) The tumour suppressor CYLD negatively regulates NF-kappaB signalling by deubiquitination. Nature 424, 801-805
3 microliters of reagents (buffer in columns 3 and 4 as negative control and 1nM USP1/UAF1 complex in columns 1, 2, and 5-48) are dispensed into Greiner black solid bottom 1536-well assay plates. Compounds are then transferred via Kalypsys pin tool equipped with 1536-pin array (10nl slotted pins, V&P Scientific, San Diego, CA). Following an incubation step of 15 min at room temperature, 1ul of Ub-Rho substrate (150nM final concentration) is added to initiate the reaction. The plates are immediately centrifuged at 1000 rpm for 15 seconds, and subsequently transferred to a ViewLux high-throughput CCD imager (PerkinElmer) wherein kinetic measurements of fluorescence are acquired using 480 nm excitation/540 nm emission filter set (6 reads every 60 seconds, see Table 1). All reagents are diluted in an assay buffer consisting of 50mM HEPES (pH 7.8), 0.5mM EDTA, 0.1 mg/ml BSA, 1mM TCEP, and 0.01% Tween-20.
Regarding `N#Cc1ccc(C2=CC(=O)C[C@H](c3ccc(Cl)cc3)C2)cc1`, the “activity change, negative = inhibition” value is -5.63% (inactive).

Turning to `CC(=O)N1c2ccc(S(=O)(=O)N3CCCCCC3)cc2CC1C(=O)NCc1ccccc1C` (configuration not stated), the “activity change, negative = inhibition” value is -12.7% (inactive).

`CCN(CC)CCNC(=O)Cn1ncc2c3ccccc3n(Cc3ccccc3C)c2c1=O`: the “activity change, negative = inhibition” value was -16.9% (inactive).

For `O=[N+]([O-])c1ccc(C=Nc2ccc(Cl)cc2Cl)s1`, the Potency was 28.2 µM (active).

`CCCCNC(=O)c1cc(-c2ccc(Cl)c(Cl)c2)on1`: the “activity change, negative = inhibition” value was -14% (inactive).

On to `CCOc1ccc(CNC(=O)c2cccc(Nc3nc4ccccc4n4nnnc34)c2)cc1OC`, for which the “activity change, negative = inhibition” value is -12.5% (inactive).

Regarding `Cc1ccc(S(=O)(=O)/N=C2\C=C(NS(=O)(=O)c3ccc(C)cc3)C(=O)c3ccccc32)cc1`, the Potency is 20 µM (active).

Regarding `Cc1ccccc1C(=O)N1CCC(C(=O)Oc2ccc(C#N)cc2)CC1`, the “activity change, negative = inhibition” value is 3.04% (inactive).

For `Cc1cccc(-c2nc(SCC(=O)Nc3cc(C)on3)c3c(=O)n(C)c(=O)n(C)c3n2)c1`, the “activity change, negative = inhibition” value was -20.7% (inactive).

For the compound `Cc1ccc(-c2nc3ccccn3c2Nc2c(C)cccc2C)o1`, the “activity change, negative = inhibition” value is -23.3% (inactive).

Turning to `Oc1ccc2ccc3cccc[n+]3c2c1`, the Potency is 28.2 µM (active).

Regarding `COc1cccc2c1cc1c(=O)n(CC(=O)N3CCN(c4cccc(Cl)c4)CC3)nc(C)n12`, the “activity change, negative = inhibition” value was 6.97% (inactive).

Consider `COCCn1c(N)c(NCc2ccccc2)c(=O)[nH]c1=O`, for which the “activity change, negative = inhibition” value is -19.4% (inactive).

`NS(=O)(=O)c1ccc2nc(NC(=O)COc3ccccc3)sc2c1`: the “activity change, negative = inhibition” value is 4.94% (inactive).

On to `O=C1OC(NC(=O)c2ccccc2)C(N2CCOCC2)=C1Cl` (configuration not stated), for which the “activity change, negative = inhibition” value was -15.5% (inactive).

Take `CCCCCCc1cc2cc(-c3nnc(-c4ccccc4)o3)c(=O)oc2cc1O`: the Potency is 8.91 µM (active).

Regarding `CCN(CC)c1ccc(C2C(C(N)=O)=C(C)Nc3nc(SCc4ccccc4)nn32)cc1` (configuration not stated), the “activity change, negative = inhibition” value is -32.9% (inactive).

As to `CCc1nc2cccnc2n1-c1ccc(CC(=O)Nc2c(C)cccc2C)cc1`, the “activity change, negative = inhibition” value was 16.9% (inactive).

`COc1cc(C(=O)N2CCN(c3ccc(Nc4ccc(C)cc4)nn3)CC2)cc(OC)c1OC`: the “activity change, negative = inhibition” value is -11.5% (inactive).

Regarding `CCC(C)N1C(=O)S/C(=C/c2ccc(Sc3nc4ccccc4[nH]3)o2)C1=O` (configuration not stated), the “activity change, negative = inhibition” value is -9.54% (inactive).

In the case of `COc1ccc(NC(=O)CSc2nc3ccccc3[nH]2)cc1`, the “activity change, negative = inhibition” value is -19.5% (inactive).

Take `CCOC(=O)c1cnc2c(C)cc(C)cc2c1Nc1ccc(N2CCOCC2)cc1`: the “activity change, negative = inhibition” value was -5.54% (inactive).

Consider `CCC(=O)N1c2ccccc2CC1C(=O)N1CCN(c2ccccc2)CC1` (configuration not stated), for which the “activity change, negative = inhibition” value was -26.3% (inactive).

`Cc1ccc(OCC(=O)Nc2ccc(Cl)c(-c3nc4ccccc4[nH]3)c2)cc1C`: the “activity change, negative = inhibition” value was -1.29% (inactive).

`CCC1CCCCN1Cc1c(O)ccc2c(=O)c(Oc3ccccc3Cl)c(C(F)(F)F)oc12` (configuration not stated): the “activity change, negative = inhibition” value is -28.3% (inactive).

Regarding `CCOc1ccc(CNC(=O)C2CCN(c3nnc(-n4cccc4CNc4ccc(C)cc4)s3)CC2)cc1OC`, the “activity change, negative = inhibition” value was 8.02% (inactive).

As for `COc1c(Cl)cc(C(=O)N(Cc2ccccc2F)C2CCS(=O)(=O)C2)cc1Cl` (configuration not stated), the “activity change, negative = inhibition” value was 0.438% (inactive).

Turning to `CCN(CC)c1ccc(NC(=O)CN2C(=O)c3cccnc3Oc3ccc(Cl)cc32)c(C)c1`, the “activity change, negative = inhibition” value was -7.26% (inactive).

Turning to `O=C(OCc1cc(=O)n2nc(C3CC3)sc2n1)c1ccccc1Cl`, the “activity change, negative = inhibition” value was -4.6% (inactive).

Take `Cc1ccc(NC(=O)NC(C)c2c(-n3cccc3)sc(C)c2C)c(C)c1` (configuration not stated): the “activity change, negative = inhibition” value is -21.7% (inactive).

On to `Cc1nc(SCCOc2ccc(Cl)cc2)[nH]c(=O)c1Cc1ccccc1`, for which the “activity change, negative = inhibition” value is -21.7% (inactive).

Take `O=C(CSc1nccn1-c1ccc(F)cc1)Nc1cccc2ccccc12`: the “activity change, negative = inhibition” value was -23% (inactive).

As for `CCN(CC)CCCC(C)n1c2nc(=O)[nH]c(=O)c-2nc2cc(Cl)ccc21` (configuration not stated), the Potency was 25.1 µM (active).

With `CC1(OC(=O)C2CCCC2)C(=O)C=C2C=C(c3ccc(C#N)cc3)OC=C2C1=O` (configuration not stated), the Potency was 31.6 µM (active).

As to `Cc1ccc(S(=O)(=O)N2CCCc3cc(NS(=O)(=O)c4cc(C)ccc4C)ccc32)cc1`, the “activity change, negative = inhibition” value was -11.9% (inactive).

Regarding `CCc1ccccc1NC(=O)c1ccc(F)c(S(=O)(=O)NC2CCCCCC2)c1`, the “activity change, negative = inhibition” value was -12.3% (inactive).

For `CC1Cc2cc(S(=O)(=O)CCC(=O)Nc3ccc(F)c(Cl)c3)ccc2N1C(=O)C1CC1` (configuration not stated), the “activity change, negative = inhibition” value is -4.08% (inactive).

Take `COc1ccccc1-c1cc(C(F)(F)F)nc(S(=O)(=O)CCCC(=O)Nc2ccc(F)cc2F)n1`: the “activity change, negative = inhibition” value is -27.7% (inactive).

As for `Cc1ccc(C2CCN(C(=O)c3cnn(-c4ccccc4Cl)c3C3CCN(C(=O)OC(C)(C)C)CC3)C2)cc1` (configuration not stated), the “activity change, negative = inhibition” value is -21.9% (inactive).

Regarding `O=C(CSc1nccn1C1CCCC1)Nc1cc(C(F)(F)F)ccc1Cl`, the “activity change, negative = inhibition” value was -20.3% (inactive).

On to `Cc1ccc(-c2nnc(Nc3ccc(OCC(N)=O)cc3)c3ccccc23)cc1S(=O)(=O)NCC1CCCO1` (configuration not stated), for which the “activity change, negative = inhibition” value is -23.5% (inactive).

With `CCOC(=O)c1ccc(NC(=O)CSc2nc3c([nH]c4ccccc43)c(=O)n2C)cc1`, the “activity change, negative = inhibition” value is -16.3% (inactive).

On to `COc1ccc2c(c1)Cc1sc(NC(=O)c3ccccc3Br)nc1-2`, for which the Potency is 31.6 µM (active).

On to `COc1ccc(S(=O)(=O)/N=C2\C=C(NS(=O)(=O)c3ccccc3)C(=O)c3ccccc32)cc1`, for which the Potency was 15.8 µM (active).

Regarding `CCc1ccc2oc(-c3ccc(NC(=O)c4cc5ccccc5o4)cc3)nc2c1`, the “activity change, negative = inhibition” value was 0.213% (inactive).

For `CCOc1ccc(CCNC(=O)Cn2nc(CC)n3c(cc4sc(CC)cc43)c2=O)cc1OCC`, the “activity change, negative = inhibition” value is -31.2% (inactive).

In the case of `O=C(Cn1cnc2c(oc3ccccc32)c1=O)Nc1ccc(OC(F)(F)F)cc1`, the “activity change, negative = inhibition” value was -19.8% (inactive).

On to `CCC(=O)Nc1ccc(C)cc1-c1nc2ccccc2n(Cc2ccccc2)c1=O`, for which the “activity change, negative = inhibition” value was -10.8% (inactive).

Regarding `Fc1ccc(CN2CCc3nc(Nc4ccccc4)ncc3C2)cc1F`, the “activity change, negative = inhibition” value is -10.4% (inactive).

`Clc1ccc(CSc2nncn3c2cc2occc23)cc1`: the “activity change, negative = inhibition” value is -10.6% (inactive).

Take `O=S(=O)(c1ccccc1)c1nc(-c2ccc(Cl)cc2Cl)oc1N1CCCCC1`: the “activity change, negative = inhibition” value was -5.27% (inactive).

Turning to `O=C(NCc1ccccc1)c1cc(-c2cccc(Cl)c2)on1`, the “activity change, negative = inhibition” value is -5.34% (inactive).

As for `COc1ccc(CCNC(=O)c2cc(=O)c3c(C)cc(C)cc3o2)cc1OC`, the “activity change, negative = inhibition” value was -23.3% (inactive).

As for `COCCCNC(=O)c1ccc(NC(=O)c2nsc3ccccc23)cc1`, the “activity change, negative = inhibition” value is -13.5% (inactive).

Turning to `COC(=O)CN1C(=O)CSc2ccc(S(=O)(=O)Nc3cc(C)ccc3C)cc21`, the “activity change, negative = inhibition” value was -7.07% (inactive).

Consider `COc1cc(/C=C2/C(=O)NN(c3cccc(Cl)c3)C2=O)cc(Br)c1O`, for which the Potency was 28.2 µM (active).

With `Cc1cc(C)c(/C=C/c2onc(C)c2S(=O)(=O)N2CCC(C(=O)Nc3ccc(Cl)cc3C)CC2)c(C)c1`, the “activity change, negative = inhibition” value is 1.71% (inactive).

Consider `CCCC(=O)Nc1cc(C(=O)NCc2ccc(OC)cc2)ccc1S(=O)(=O)c1ccc(Cl)cc1`, for which the “activity change, negative = inhibition” value was -8.93% (inactive).

For the compound `CCOc1ccc(CCNC(=O)c2c(C)oc3ncn(C)c(=O)c23)cc1`, the “activity change, negative = inhibition” value is -10.1% (inactive).

In the case of `Cc1ccc2onc(CC(=O)N3CCN(c4ccc(Cl)cc4)CC3)c2c1`, the “activity change, negative = inhibition” value is -10.2% (inactive).

For the compound `CCOC(=O)c1ccc(NC2=CC(c3ccc(OCC)cc3)N(c3ccc(C(=O)OCC)cc3)C2=O)cc1` (configuration not stated), the “activity change, negative = inhibition” value was -18.2% (inactive).

With `NC(=O)c1ccc(N2CCOCC2)nc1`, the “activity change, negative = inhibition” value was -9.85% (inactive).
